# B1: unnamed (peptide)
# chain: LLRRTIPKRPFYHVL
# B2: unnamed (peptide)
# chain: HRRRRVFSIPSLKSI
# Target: SpBzz1-D2
# Test: SPOT peptide array binding signal intensity (averaged, normalized) (arbitrary units (background-subtracted, floor 0; scale differs between SH3 domains)); higher = stronger binding of the SH3 domain to the peptide
# Method in brief: (§1)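 GST-SH3 fusions from four yeast species, purified on glutathione Sepharose, were incubated at 10 μg/ml overnight at 4°C on membranes of synthetic 15-mer peptides in which cysteines were replaced with serines. Binding signal is the normalized, background-subtracted spot intensity averaged over replicates, in domain-specific arbitrary units.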
row,Binder,SPOT peptide array binding signal intensity
1,B1,≤ 0
2,B2,0.5

# Target: SpCyk3
# Test: as above
# Method in brief: as §1
row,Binder,SPOT peptide array binding signal intensity
1,B1,≤ 0
2,B2,6

# Target: SpHof1
# Test: as above
# Method in brief: as §1
row,Binder,SPOT peptide array binding signal intensity
1,B1,73
2,B2,322

# Target: SpHof1-2
# Test: as above
# Method in brief: as §1
row,Binder,SPOT peptide array binding signal intensity
1,B1,3.25
2,B2,51.2

# Target: SpHof1-3
# Test: as above
# Method in brief: as §1
row,Binder,SPOT peptide array binding signal intensity
1,B1,401
2,B2,622

# Target: SpHse1
# Test: as above
# Method in brief: as §1
row,Binder,SPOT peptide array binding signal intensity
1,B1,372
2,B2,997

# Target: SpLsb1
# Test: as above
# Method in brief: as §1
row,Binder,SPOT peptide array binding signal intensity
1,B1,36.5
2,B2,11

# Target: SpLsb4
# Test: as above
# Method in brief: as §1
row,Binder,SPOT peptide array binding signal intensity
1,B1,463
2,B2,372

# Target: SpMyo1
# Test: as above
# Method in brief: as §1
row,Binder,SPOT peptide array binding signal intensity
1,B1,0.5
2,B2,8.25

# Target: SpNbp2
# Test: as above
# Method in brief: as §1
row,Binder,SPOT peptide array binding signal intensity
1,B1,181
2,B2,1660

# Target: SpPex13
# Test: as above
# Method in brief: as §1
row,Binder,SPOT peptide array binding signal intensity
1,B1,1.5
2,B2,21

# Target: SpRvs167
# Test: as above
# Method in brief: as §1
row,Binder,SPOT peptide array binding signal intensity
1,B1,227
2,B2,55.8

# Target: SpSla1-D1-D2
# Test: as above
# Method in brief: as §1
row,Binder,SPOT peptide array binding signal intensity
1,B1,≤ 0
2,B2,≤ 0

# Target: SpSla1-D3
# Test: as above
# Method in brief: as §1
row,Binder,SPOT peptide array binding signal intensity
1,B1,11
2,B2,30

# Target: AgAbp1
# Test: as above
# Method in brief: as §1
row,Binder,SPOT peptide array binding signal intensity
1,B2,65.5

# Target: AgBbc1
# Test: as above
# Method in brief: as §1
row,Binder,SPOT peptide array binding signal intensity
1,B2,88.2

# Target: AgBem1-D1
# Test: as above
# Method in brief: as §1
row,Binder,SPOT peptide array binding signal intensity
1,B2,426

# Target: AgBzz1-D1
# Test: as above
# Method in brief: as §1
row,Binder,SPOT peptide array binding signal intensity
1,B2,45

# Target: AgBzz1-D2
# Test: as above
# Method in brief: as §1
row,Binder,SPOT peptide array binding signal intensity
1,B2,28.5

# Target: AgCyk3
# Test: as above
# Method in brief: as §1
row,Binder,SPOT peptide array binding signal intensity
1,B2,18

# Target: AgFus1
# Test: as above
# Method in brief: as §1
row,Binder,SPOT peptide array binding signal intensity
1,B2,1100

# Target: AgHof1
# Test: as above
# Method in brief: as §1
row,Binder,SPOT peptide array binding signal intensity
1,B2,117

# Target: AgHse1
# Test: as above
# Method in brief: as §1
row,Binder,SPOT peptide array binding signal intensity
1,B2,2250

# Target: AgLsb1
# Test: as above
# Method in brief: as §1
row,Binder,SPOT peptide array binding signal intensity
1,B2,51.2

# Target: AgLsb4
# Test: as above
# Method in brief: as §1
row,Binder,SPOT peptide array binding signal intensity
1,B2,264

# Target: AgMyo5
# Test: as above
# Method in brief: as §1
row,Binder,SPOT peptide array binding signal intensity
1,B2,6

# Target: AgNbp2
# Test: as above
# Method in brief: as §1
row,Binder,SPOT peptide array binding signal intensity
1,B2,470

# Target: AgRvs167
# Test: as above
# Method in brief: as §1
row,Binder,SPOT peptide array binding signal intensity
1,B2,15.8

# Target: AgSho1
# Test: as above
# Method in brief: as §1
row,Binder,SPOT peptide array binding signal intensity
1,B2,168

# Target: AgSla1-D1-D2
# Test: as above
# Method in brief: as §1
row,Binder,SPOT peptide array binding signal intensity
1,B2,776

# Target: AgSla1-D3
# Test: as above
# Method in brief: as §1
row,Binder,SPOT peptide array binding signal intensity
1,B2,11

# Target: CaAbp1-D1
# Test: as above
# Method in brief: as §1
row,Binder,SPOT peptide array binding signal intensity
1,B2,703

# Target: CaAbp1-D2
# Test: as above
# Method in brief: as §1
row,Binder,SPOT peptide array binding signal intensity
1,B2,734

# Target: CaBbc1
# Test: as above
# Method in brief: as §1
row,Binder,SPOT peptide array binding signal intensity
1,B2,198

# Target: CaBem1-D1
# Test: as above
# Method in brief: as §1
row,Binder,SPOT peptide array binding signal intensity
1,B2,100

# Target: CaBzz1-D1
# Test: as above
# Method in brief: as §1
row,Binder,SPOT peptide array binding signal intensity
1,B2,60

# Target: CaBzz1-D2
# Test: as above
# Method in brief: as §1
row,Binder,SPOT peptide array binding signal intensity
1,B2,69

# Target: CaCyk3
# Test: as above
# Method in brief: as §1
row,Binder,SPOT peptide array binding signal intensity
1,B2,75

# Target: CaFus1
# Test: as above
# Method in brief: as §1
row,Binder,SPOT peptide array binding signal intensity
1,B2,1310

# Target: CaHof1
# Test: as above
# Method in brief: as §1
row,Binder,SPOT peptide array binding signal intensity
1,B2,0.5

# Target: CaHse1
# Test: as above
# Method in brief: as §1
row,Binder,SPOT peptide array binding signal intensity
1,B2,232

# Target: CaLsb1
# Test: as above
# Method in brief: as §1
row,Binder,SPOT peptide array binding signal intensity
1,B2,2.5

# Target: CaLsb4
# Test: as above
# Method in brief: as §1
row,Binder,SPOT peptide array binding signal intensity
1,B2,196

# Target: CaMyo5
# Test: as above
# Method in brief: as §1
row,Binder,SPOT peptide array binding signal intensity
1,B2,3.5

# Target: CaNbp2
# Test: as above
# Method in brief: as §1
row,Binder,SPOT peptide array binding signal intensity
1,B2,887

# Target: CaRvs167
# Test: as above
# Method in brief: as §1
row,Binder,SPOT peptide array binding signal intensity
1,B2,103

# Target: CaRvs167-3
# Test: as above
# Method in brief: as §1
row,Binder,SPOT peptide array binding signal intensity
1,B2,319

# Target: CaSho1
# Test: as above
# Method in brief: as §1
row,Binder,SPOT peptide array binding signal intensity
1,B2,1550

# Target: CaSla1-D1-D2
# Test: as above
# Method in brief: as §1
row,Binder,SPOT peptide array binding signal intensity
1,B2,49

# Target: CaSla1-D3
# Test: as above
# Method in brief: as §1
row,Binder,SPOT peptide array binding signal intensity
1,B2,29.5

# Target: ScAbp1
# Test: as above
# Method in brief: as §1
row,Binder,SPOT peptide array binding signal intensity
1,B2,38

# Target: ScBbc1
# Test: as above
# Method in brief: as §1
row,Binder,SPOT peptide array binding signal intensity
1,B2,43.5

# Target: ScBem1-D1
# Test: as above
# Method in brief: as §1
row,Binder,SPOT peptide array binding signal intensity
1,B2,76

# Target: ScBzz1-D1
# Test: as above
# Method in brief: as §1
row,Binder,SPOT peptide array binding signal intensity
1,B2,21

# Target: ScBzz1-D2
# Test: as above
# Method in brief: as §1
row,Binder,SPOT peptide array binding signal intensity
1,B2,51

# Target: ScCyk3
# Test: as above
# Method in brief: as §1
row,Binder,SPOT peptide array binding signal intensity
1,B2,238

# Target: ScFus1
# Test: as above
# Method in brief: as §1
row,Binder,SPOT peptide array binding signal intensity
1,B2,1620

# Target: ScHof1
# Test: as above
# Method in brief: as §1
row,Binder,SPOT peptide array binding signal intensity
1,B2,3

# Target: ScHse1
# Test: as above
# Method in brief: as §1
row,Binder,SPOT peptide array binding signal intensity
1,B2,2170

# Target: ScLsb1
# Test: as above
# Method in brief: as §1
row,Binder,SPOT peptide array binding signal intensity
1,B2,48.8

# Target: ScLsb2
# Test: as above
# Method in brief: as §1
row,Binder,SPOT peptide array binding signal intensity
1,B2,12.5

# Target: ScLsb3
# Test: as above
# Method in brief: as §1
row,Binder,SPOT peptide array binding signal intensity
1,B2,780

# Target: ScLsb4
# Test: as above
# Method in brief: as §1
row,Binder,SPOT peptide array binding signal intensity
1,B2,44.5

# Target: ScMyo3
# Test: as above
# Method in brief: as §1
row,Binder,SPOT peptide array binding signal intensity
1,B2,9.75

# Target: ScMyo5
# Test: as above
# Method in brief: as §1
row,Binder,SPOT peptide array binding signal intensity
1,B2,8

# Target: ScNbp2
# Test: as above
# Method in brief: as §1
row,Binder,SPOT peptide array binding signal intensity
1,B2,841

# Target: ScPex13
# Test: as above
# Method in brief: as §1
row,Binder,SPOT peptide array binding signal intensity
1,B2,≤ 0

# Target: ScRvs167
# Test: as above
# Method in brief: as §1
row,Binder,SPOT peptide array binding signal intensity
1,B2,95.5

# Target: ScSho1
# Test: as above
# Method in brief: as §1
row,Binder,SPOT peptide array binding signal intensity
1,B2,1320

# Target: ScSla1-D1-D2
# Test: as above
# Method in brief: as §1
row,Binder,SPOT peptide array binding signal intensity
1,B2,321

# Target: ScSla1-D3
# Test: as above
# Method in brief: as §1
row,Binder,SPOT peptide array binding signal intensity
1,B2,12.8

# Target: SpAbp1-D1
# Test: as above
# Method in brief: as §1
row,Binder,SPOT peptide array binding signal intensity
1,B2,293

# Target: SpBbc1
# Test: as above
# Method in brief: as §1
row,Binder,SPOT peptide array binding signal intensity
1,B2,12

# Target: SpBzz1-D1
# Test: as above
# Method in brief: as §1
row,Binder,SPOT peptide array binding signal intensity
1,B2,122

# From the supplement of paper PMC4466140
